According to PubChem BioAssay (NCATS):
Results filed as inconclusive are left out. Active and inactive are the calls of the source. The call rests on the fitted dose curve; in most records, active means well fitted curve in the direction sought with a large enough effect; inconclusive means small, poorly fitted or top-dose-only effect, or another doubt; inactive means no such curve, though single readings can be large; an effect the other way counts as inactive or inconclusive.

Experiment: qHTS of pediatric cancer cell lines to identify multiple opportunities for drug repurposing: Primary screen for MG 63 (6-TG R) cells (AID 1347105); further: nearly all actives have a fitted effect of over 50% in size; further: potency means the concentration at half of the fitted maximal effect
Conditions: MG 63 (6-TG R) viability, CellTiter-Glo, 48 h; series mostly up to 46 µM; activity change, negative = cytotoxic: at the top concentration
Outline: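 Following a 5-hour attachment period, cells at 500-1,000/well received compounds and were cultured for 48 hours. CellTiter-Glo was added and luminescence read to estimate viable, metabolically active cells.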
On the % scale 0 is the no-effect control and ±100 the full control effect.

| SMILES | activity change, negative = cytotoxic | Potency |
| --- | --- | --- |
| CC(C)(C)[C@]1(O)C[C@@H]2OC(=O)C[C@@]23C(=O)O[C@@H]2OC(=O)[C@H](O)C213 (some centres undefined) | -4.6% (inactive) |  |
| CC(=O)Nc1ccc(OC[C@](C)(O)C(=O)Nc2ccc([N+](=O)[O-])c(C(F)(F)F)c2)cc1 | -1.86% (inactive) |  |
| Cc1cc(O)ccc1Cl | 2.28% (inactive) |  |
| OCCCBr | -16.2% [at 92.7 µM] (inactive) |  |
| CCCCCCCCCCCCCCCC[N+](C)(C)C |  | 21.1 µM (active) |
| C=CC(=O)NCNC(=O)C=C | -34.7% [at 92.7 µM] (inactive) |  |
| CN[C@@H](C)[C@H](O)c1ccccc1 | -20.1% (inactive) |  |
| CSCC[C@@H](NC(=O)[C@@H](Cc1ccccc1)NC(=O)CNC(=O)CNC(=O)[C@@H](N)Cc1ccc(O)cc1)C(=O)O | 12.4% (inactive) |  |
| O=C1CCC[C@@H]2[C@H]3CCCN4CCC[C@@H](CN12)[C@@H]34 | -5.3% (inactive) |  |
| CN(C)[C@@H]1C(=O)C(C(N)=O)=C(O)[C@@]2(O)C(=O)C3=C(O)c4c(O)cccc4[C@@](C)(O)[C@H]3[C@H](O)[C@@H]12 | -1.16% (inactive) |  |
| O=C(O)C(Cl)Cl | -15.7% (inactive) |  |
| Oc1ccc2c3c1O[C@H]1[C@@H](O)C=C[C@H]4[C@@H](C2)NCC[C@@]341 | -13.9% [at 92.7 µM] (inactive) |  |
| CCN1C[C@]2(OC(=O)c3ccccc3NC(C)=O)CC[C@H](OC)[C@@]34[C@H]5CC6[C@@H](OC)C[C@](O)(C(C[C@@H]23)[C@@H]14)[C@@]5(O)[C@@H]6OC | -0.33% (inactive) |  |
| C#CC1(O)CCC2C3CCC4=CC(=O)CCC4(C)C3CCC21C (centres undefined) | -24.6% (inactive) |  |
| CC[N+]1(CCOC(=O)C(O)(c2ccccc2)c2ccccc2)CCCCC1 | -18.2% (inactive) |  |
| C[C@@H]1[C@H](O)[C@@H](C)C=CC=CCCC=CC=CC=CC=C[C@H](O[C@H]2O[C@@H](C)[C@H](O)[C@@H](N)[C@@H]2O)CC2O[C@](O)(C[C@@H](O)[C@H](O)CC[C@@H](O)C[C@@H](O)C[C@@H](O)CC(=O)O[C@H]1C)C[C@H](O)[C@H]2C(=O)O | -2.18% (inactive) |  |
| O=S(=O)(O)C(F)(F)C(F)(F)C(F)(F)C(F)(F)F | -11.4% [at 92.7 µM] (inactive) |  |
| CC1=C(C(=O)O)N2C(=O)[C@@H](N)[C@H]2SC1 | -15.6% [at 16.1 µM] (inactive) |  |

| SMILES | activity change, negative = cytotoxic | Potency |
| --- | --- | --- |
| CCOC(=O)Nc1ccc(NCc2ccc(F)cc2)cc1N | -1.91% (inactive) |  |
| CC(C)N(CCNC(=O)CN1CCCC1=O)C(C)C | -15.3% (inactive) |  |
| Nc1ccc(Cl)cc1N | -19.8% [at 92.7 µM] (inactive) |  |
| CCC1(CCC(C)C)C(=O)NC(=O)NC1=O | -16.1% [at 92.7 µM] (inactive) |  |
| Cc1nc(-c2ccc(-c3ccc(C(=O)N4CCc5cc6c(cc54)C4(CCN(C)CC4)CO6)cc3)c(C)c2)no1 | 20.2% (inactive) |  |
| CC(O)=C(C#N)C(=O)Nc1cc(Br)ccc1Br | -11.2% (inactive) |  |
| O=C(O)c1cc(Oc2ccc(C(F)(F)F)cc2Cl)ccc1[N+](=O)[O-] | -23% (inactive) |  |
| CCOCCOC(C)=O | -27.2% [at 92.7 µM] (inactive) |  |
| C[C@]12CC[C@@H]3[C@@H](CCC4=CC(=O)CC[C@@H]43)[C@@H]1CC[C@@H]2OC(=O)CCc1ccccc1 | -2.88% (inactive) |  |
| C#C[C@]1(O)C=C[C@@H]2[C@@H]3CCC4=CC(=O)CC[C@@H]4[C@H]3CC[C@@]21CC | -8.12% (inactive) |  |
| O=[N+]([O-])/N=C1\NCCN1Cc1ccc(Cl)nc1 | -0.683% (inactive) |  |
| CCCCC(CC)COC(=O)c1ccccc1C(=O)OCC(CC)CCCC (centres undefined) | -20% [at 92.7 µM] (inactive) |  |
| C=C[C@@H]1CN2CCC1C[C@@H]2[C@@H](O)c1ccnc2ccccc12 (some centres undefined) | -27.4% (inactive) |  |
| C[C@H]([C@H](O)CCC(C)(C)O)[C@H]1CC[C@@]2(O)C3=CC(=O)[C@@H]4C[C@@H](O)[C@@H](O)C[C@]4(C)[C@@H]3CC[C@]12C | -13.9% (inactive) |  |
| CCC(=O)O[C@@H]1C=C2CCC3C(CCC4(C)C3CC[C@@H]4OC(=O)CC)C2CC1 (some centres undefined) | -7.36% (inactive) |  |
| Cc1ccc(Cl)c(O)c1 | 7.38% (inactive) |  |
| O=[N+]([O-])c1ccc([As](=O)(O)O)cc1 | 9.02% (inactive) |  |

Experiment: qHTS of pediatric cancer cell lines to identify multiple opportunities for drug repurposing: Primary screen for control Hh wild type fibroblast cells (AID 1347106);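 further: a drop in luminescence marks cytotoxicity and a rise apparent proliferation; nearly all actives have a fitted effect of over 55% in size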
Conditions: Hh wild-type fibroblast viability, CellTiter-Glo luminescence, 48 h; series mostly up to 46 µM; activity change, negative = cytotoxic: at the top concentration
Outline: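 Cells (500-1,000/well) in growth media were settled 5 h at 37 degrees C, then given compounds for 48 h. Viability was read as CellTiter-Glo luminescence. Primary runs used MIPE at 11 points (0.78 nM-46 µM) and NPC at 8 points (0.59 nM-46 µM); follow-ups used 11 points.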

| SMILES | activity change, negative = cytotoxic |
| --- | --- |
| CC(C)(C)[C@]1(O)C[C@@H]2OC(=O)C[C@@]23C(=O)O[C@@H]2OC(=O)[C@H](O)C213 (some centres undefined) | 9.21% (inactive) |
| CC(=O)Nc1ccc(OC[C@](C)(O)C(=O)Nc2ccc([N+](=O)[O-])c(C(F)(F)F)c2)cc1 | 4.31% (inactive) |
| Cc1cc(O)ccc1Cl | 10.1% (inactive) |
| OCCCBr | -1.06% [at 92.7 µM] (inactive) |
| C=CC(=O)NCNC(=O)C=C | 5.52% [at 92.7 µM] (inactive) |
| CN[C@@H](C)[C@H](O)c1ccccc1 | 0.826% (inactive) |
| CSCC[C@@H](NC(=O)[C@@H](Cc1ccccc1)NC(=O)CNC(=O)CNC(=O)[C@@H](N)Cc1ccc(O)cc1)C(=O)O | 17.4% (inactive) |
| O=C1CCC[C@@H]2[C@H]3CCCN4CCC[C@@H](CN12)[C@@H]34 | -0.471% (inactive) |
| CN(C)[C@@H]1C(=O)C(C(N)=O)=C(O)[C@@]2(O)C(=O)C3=C(O)c4c(O)cccc4[C@@](C)(O)[C@H]3[C@H](O)[C@@H]12 | -1.22% (inactive) |
| O=C(O)C(Cl)Cl | -3.24% (inactive) |
| Oc1ccc2c3c1O[C@H]1[C@@H](O)C=C[C@H]4[C@@H](C2)NCC[C@@]341 | -5.68% [at 92.7 µM] (inactive) |
| CCN1C[C@]2(OC(=O)c3ccccc3NC(C)=O)CC[C@H](OC)[C@@]34[C@H]5CC6[C@@H](OC)C[C@](O)(C(C[C@@H]23)[C@@H]14)[C@@]5(O)[C@@H]6OC | 5.81% (inactive) |
| C#CC1(O)CCC2C3CCC4=CC(=O)CCC4(C)C3CCC21C (centres undefined) | 12.7% (inactive) |
| CC[N+]1(CCOC(=O)C(O)(c2ccccc2)c2ccccc2)CCCCC1 | 1.04% (inactive) |
| C[C@@H]1[C@H](O)[C@@H](C)C=CC=CCCC=CC=CC=CC=C[C@H](O[C@H]2O[C@@H](C)[C@H](O)[C@@H](N)[C@@H]2O)CC2O[C@](O)(C[C@@H](O)[C@H](O)CC[C@@H](O)C[C@@H](O)C[C@@H](O)CC(=O)O[C@H]1C)C[C@H](O)[C@H]2C(=O)O | 3.31% (inactive) |
| O=S(=O)(O)C(F)(F)C(F)(F)C(F)(F)C(F)(F)F | 10.6% [at 92.7 µM] (inactive) |
| CC1=C(C(=O)O)N2C(=O)[C@@H](N)[C@H]2SC1 | 4.48% [at 16.1 µM] (inactive) |

| SMILES | activity change, negative = cytotoxic |
| --- | --- |
| CCOC(=O)Nc1ccc(NCc2ccc(F)cc2)cc1N | -15.8% (inactive) |
| CC(C)N(CCNC(=O)CN1CCCC1=O)C(C)C | 4.4% (inactive) |
| Nc1ccc(Cl)cc1N | 2.07% [at 92.7 µM] (inactive) |
| CCC1(CCC(C)C)C(=O)NC(=O)NC1=O | 5.67% [at 92.7 µM] (inactive) |
| Cc1nc(-c2ccc(-c3ccc(C(=O)N4CCc5cc6c(cc54)C4(CCN(C)CC4)CO6)cc3)c(C)c2)no1 | -5.36% (inactive) |
| CC(O)=C(C#N)C(=O)Nc1cc(Br)ccc1Br | -9.18% (inactive) |
| O=C(O)c1cc(Oc2ccc(C(F)(F)F)cc2Cl)ccc1[N+](=O)[O-] | 4.68% (inactive) |
| CCOCCOC(C)=O | 0.0454% [at 92.7 µM] (inactive) |
| C[C@]12CC[C@@H]3[C@@H](CCC4=CC(=O)CC[C@@H]43)[C@@H]1CC[C@@H]2OC(=O)CCc1ccccc1 | 6.4% (inactive) |
| C#C[C@]1(O)C=C[C@@H]2[C@@H]3CCC4=CC(=O)CC[C@@H]4[C@H]3CC[C@@]21CC | 14% (inactive) |
| O=[N+]([O-])/N=C1\NCCN1Cc1ccc(Cl)nc1 | 12.4% (inactive) |
| CCCCC(CC)COC(=O)c1ccccc1C(=O)OCC(CC)CCCC (centres undefined) | 9.58% [at 92.7 µM] (inactive) |
| C=C[C@@H]1CN2CCC1C[C@@H]2[C@@H](O)c1ccnc2ccccc12 (some centres undefined) | 6.25% (inactive) |
| C[C@H]([C@H](O)CCC(C)(C)O)[C@H]1CC[C@@]2(O)C3=CC(=O)[C@@H]4C[C@@H](O)[C@@H](O)C[C@]4(C)[C@@H]3CC[C@]12C | 4.04% (inactive) |
| CCC(=O)O[C@@H]1C=C2CCC3C(CCC4(C)C3CC[C@@H]4OC(=O)CC)C2CC1 (some centres undefined) | 0.828% (inactive) |
| Cc1ccc(Cl)c(O)c1 | 2.6% (inactive) |
| O=[N+]([O-])c1ccc([As](=O)(O)O)cc1 | 7.45% (inactive) |
